# Experimental data reported in PubChem BioAssay (NCATS).
# “And” between values parts separate entries of the source, which are not always exact repeats. Equal values may be shown once. Results filed as inconclusive are left out. Values without a mark were called inactive. The source made the active and inactive calls. Unless noted, calls follow the shape of the dose curve; as a rule, active = well fitted curve in either direction with a large enough effect (not every such curve was filed as active); inconclusive = small, poorly fitted or top-dose-only effect, or another doubt; inactive = flat fitted curve, though single readings scatter.
# Key:
# [1] = AP1 Signaling Pathway (AID 357); conditions: ME-180 AP-1-bla reporter, EGF-induced, beta-lactamase ratio, 5 h;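 also: ME-180 reporter cells stimulated with EGF at its EC50 level; % is scaled to controls: 0 for no effect and ±100 for the full control effect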
# In short: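 Beta-lactamase reporter under AP-1 response element, ME-180 background. Stimulus: EC50 EGF. Compound exposure 5 h, 37 °C. Detection: CCF4, 2.5 h RT, 460/530 nm. Values: AC50 from titration.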
# [2] = NFAT Signaling Pathway (AID 444); conditions: Jurkat NFAT-bla M1, carbachol, beta-lactamase ratio, 5 h;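 also: carbachol stimulus at about its EC50 of 1 µM final; % is scaled to controls: 0 for no effect and ±100 for the full control effect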
# In short: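 Read-out: CCF4 FRET ratio (460 nm/530 nm) after 1 h RT dye loading, used for %activity and AC50 from titration series. Cells: Jurkat NFAT-β-lactamase/M1 line, treated with compound plus 1 uM carbachol for 5 h, 37 °C.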
# [3] = Stat Signaling Pathway (AID 446); conditions: ME-180 (cervical carcinoma) SIE beta-lactamase reporter, IL-6 stimulated, 5 h;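 also: ME-180 cervical cancer cells given 40 pM IL-6 alongside compound; SIE-controlled beta-lactamase reporter measured as 460/530 nm FRET emission ratio; % is scaled to controls: 0 for no effect and ±100 for the full control effect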
# In short: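 Emission at 460 and 530 nm (excitation 405 nm) reports SIE-controlled beta-lactamase in ME-180 cells. Cells received compound with 40 pM IL-6 for 5 hrs at 37 C; data scaled between 300 pM IL-6 and 125 nM JAK-inhibitor controls.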
# [4] = target: Cytochrome P450 1A2 (Homo sapiens) (UniProt P05177); assay: p450-cyp1a2 (AID 410; calls by dose curve; also: potency is read from the fitted curve at half-maximal effect;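 as to activity change, negative = inhibition: -100% = full effect of reference inhibitor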); conditions: recombinant CYP1A2, luciferin-ME demethylation, luminescence; series mostly up to 57 µM
# In short: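 Read-out is luminescence from luciferin produced by CYP1A2 demethylation of Luciferin-ME (100uM, at Km). Detection reagent stopped the 60 min NADPH-dependent reaction; signals were normalized to 57 uM furafylline.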
# [5] = Cell Viability - BJ (AID 421; calls by dose curve;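 also: potency is read from the fitted curve at half-maximal effect; cells exposed to compound for 40 hours at 37 °C before readout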); conditions: BJ fibroblast viability, qHTS
# In short: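 Cytotoxicity in human BJ foreskin fibroblasts is scored as loss of cellular ATP after a 40-hour exposure, measured by luciferase luminescence. Controls are DMSO and 100 uM tamoxifen.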
# [6] = Cell Viability - Hek293 (AID 427;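 active = compounds whose dose-response curve shows a full or clear partial loss of cell viability, called from curve shape rather than a numeric limit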;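 also: potency is read from the fitted curve at half-maximal effect; cells exposed to compound for 40 hours at 37 °C before reading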); conditions: qHTS
# In short: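 qHTS, human embryonic kidney (adenovirus-transformed) cells; 40 hr cpd, 37 °C; CellTiter-Glo ATP luminescence. Norm: DMSO = 0, 100 uM tamoxifen = 100% inhibition. Hill-fit AC50.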
# [7] = Cell Viability - HepG2 (AID 433; calls by dose curve;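 also: potency is read from the fitted curve at half-maximal effect; cells exposed to compound for 40 hours; potency for ATP loss meaning cytotoxicity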); conditions: qHTS
# In short: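 HepG2 cells, 1500 per well, treated 40 hr at 37 °C in complete medium; viability from intracellular ATP by CellTiter-Glo luminescence. Normalized to DMSO and 100 uM tamoxifen; AC50 from Hill fit of qHTS concentration-response.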
# [8] = Cell Viability - MRC5 (AID 434; calls by dose curve;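 also: potency is read from the fitted curve at half-maximal effect; cells exposed to compound for 40 hours at 37 °C; potency reflects cytotoxicity seen as loss of intracellular ATP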); conditions: MRC5 lung fibroblast viability, qHTS
# In short: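 AC50 values come from Hill-equation fits of intracellular ATP loss, measured by CellTiter-Glo luminescence. Normal lung fibroblasts (MRC5) had 40 hr compound treatment at 37 C, normalized between DMSO and 100 uM tamoxifen.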
# [9] = Cell Viability - SK-N-SH (AID 435; calls by dose curve;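 also: potency is read from the fitted curve at half-maximal effect; compound exposure lasted 40 h at 37 °C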); conditions: SK-N-SH neuroblastoma cell viability qHTS
# In short: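 SK-N-SH neuroblastoma cells (1500/well) treated 40 h at 37 °C in complete medium; viability read as cellular ATP by CellTiter-Glo luminescence. Normalized to DMSO and 100 uM tamoxifen; AC50 from Hill fits of qHTS concentration-response.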
# Sequence of Cytochrome P450 1A2 (Homo sapiens) (P05177 whole entry, looked up): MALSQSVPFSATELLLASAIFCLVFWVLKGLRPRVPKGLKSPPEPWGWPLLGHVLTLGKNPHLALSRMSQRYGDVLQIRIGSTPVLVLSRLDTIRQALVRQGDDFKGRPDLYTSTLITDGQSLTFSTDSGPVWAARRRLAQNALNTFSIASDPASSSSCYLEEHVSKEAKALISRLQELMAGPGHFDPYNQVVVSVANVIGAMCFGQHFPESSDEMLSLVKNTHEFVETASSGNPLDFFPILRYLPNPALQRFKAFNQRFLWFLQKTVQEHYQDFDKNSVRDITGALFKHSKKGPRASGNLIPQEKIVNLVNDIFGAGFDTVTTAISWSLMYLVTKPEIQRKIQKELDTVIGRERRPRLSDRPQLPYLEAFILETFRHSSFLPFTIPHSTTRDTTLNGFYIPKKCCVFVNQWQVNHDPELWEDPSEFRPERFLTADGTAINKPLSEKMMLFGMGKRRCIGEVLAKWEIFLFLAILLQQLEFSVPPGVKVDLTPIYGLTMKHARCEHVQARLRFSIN
smiles,measurement,setting,value
CC[C@@H]1C(=O)OC[C@@H]1Cc1cncn1C,"activity change, negative = inhibition",[1]; at 17.2 µM (top of the series),-3.08% and 5.87%
same,"activity change, negative = inhibition",[2]; at 17.2 µM (top of the series),75.4% [activator] (active)
same,"activity, negative = inhibition",[3]; at 17.2 µM (top of the series),1.99% and 5.87%
Cc1nccc2c1[nH]c1ccccc12,"activity change, negative = inhibition",[1]; at 17.2 µM (top of the series),-6.36%
same,"activity change, negative = inhibition",[1]; at 38 µM (top of the series),-14.9%
same,Potency,[4],3.98 µM (active) and 1.26 µM (active) and 631 nM (active)
same,"activity change, negative = inhibition",[2]; at 17.2 µM (top of the series),-12.1%
same,"activity change, negative = inhibition",[2]; at 38 µM (top of the series),-12.6%
same,"activity, negative = inhibition",[3]; at 17.2 µM (top of the series),1.58%
same,"activity, negative = inhibition",[3]; at 38 µM (top of the series),11%
O=C1CCCN1CC#CCN1CCCC1,"activity change, negative = inhibition",[1]; at 38 µM (top of the series),8.1%
same,Potency,[4],inactive
same,"activity, negative = inhibition",[3]; at 38 µM (top of the series),-7.65%
CN(C)[C@@H]1C(=O)C(C(N)=O)=C(O)[C@@]2(O)C(=O)C3=C(O)c4c(O)cccc4[C@@](C)(O)[C@H]3[C@H](O)[C@@H]12,"activity change, negative = inhibition",[1]; at 17.2 µM (top of the series),12.6%
same,Potency,[5],> 92 µM
same,Potency,[6],> 92 µM
same,Potency,[7],> 92 µM
same,Potency,[8],> 92 µM
same,Potency,[9],> 92 µM
same,"activity change, negative = inhibition",[2]; at 17.2 µM (top of the series),0.604%
same,"activity, negative = inhibition",[3]; at 17.2 µM (top of the series),3.84%
CC(=O)NCCc1c[nH]c2ccccc12,"activity change, negative = inhibition",[1]; at 38 µM (top of the series),3.76%
same,Potency,[4],15.8 µM (active)
same,"activity change, negative = inhibition",[2]; at 38 µM (top of the series),5.76%
NCc1cc(=O)[nH]o1,"activity change, negative = inhibition",[1]; at 38 µM (top of the series),1.2%
same,Potency,[4],inactive
same,"activity change, negative = inhibition",[2]; at 38 µM (top of the series),7.89%
same,"activity, negative = inhibition",[3]; at 38 µM (top of the series),-1.4%
O=C(O)Cc1cnc[nH]1,"activity change, negative = inhibition",[1]; at 38 µM (top of the series),10.5%
same,Potency,[4],inactive
same,"activity change, negative = inhibition",[2]; at 38 µM (top of the series),-2.43%
same,"activity, negative = inhibition",[3]; at 38 µM (top of the series),-3.06%
CC(=O)OCC1=C(C(=O)O)N2C(=O)[C@@H](N)[C@@H]2SC1,"activity change, negative = inhibition",[1]; at 17.2 µM (top of the series),2.29%
same,Potency,[4],inactive
same,"activity change, negative = inhibition",[2]; at 17.2 µM (top of the series),-6.12%
same,"activity, negative = inhibition",[3]; at 17.2 µM (top of the series),-1.03%
Cn1cnc(CCN)c1,"activity change, negative = inhibition",[1]; at 38 µM (top of the series),7.44%
same,Potency,[4],inactive
same,"activity change, negative = inhibition",[2]; at 38 µM (top of the series),6.43%
same,"activity, negative = inhibition",[3]; at 38 µM (top of the series),0.0099%
CN[C@@H]1C[C@@H](c2ccc(Cl)c(Cl)c2)c2ccccc21,"activity change, negative = inhibition",[1]; at 38 µM (top of the series),23.3%
same,"activity change, negative = inhibition",[2]; at 38 µM (top of the series),-14.3%
C[C@]12N[C@H](Cc3ccccc31)c1ccccc12,"activity change, negative = inhibition",[1]; at 38 µM (top of the series),-6.02% and 8.41%
same,Potency,[4],inactive
same,"activity change, negative = inhibition",[2]; at 38 µM (top of the series),-11.3% and -3.27%
same,"activity, negative = inhibition",[3]; at 38 µM (top of the series),16.1% and 6.66%
CC1=NN=C(c2ccc(N)cc2)c2cc3c(cc2C1)OCO3,"activity change, negative = inhibition",[1]; at 38 µM (top of the series),-19.4%
same,Potency,[4],31.6 µM (active)
same,"activity change, negative = inhibition",[2]; at 38 µM (top of the series),7.54%
c1ccc(CCCN2CCN(CCOC(c3ccccc3)c3ccccc3)CC2)cc1,"activity change, negative = inhibition",[1]; at 38 µM (top of the series),-23%
same,"activity change, negative = inhibition",[2]; at 38 µM (top of the series),-82.7% (active)
same,"activity, negative = inhibition",[3]; at 38 µM (top of the series),-17.9%
COc1ccc2c(c[n+](C)c3c4cc5c(cc4ccc23)OCO5)c1OC,"activity change, negative = inhibition",[1]; at 38 µM (top of the series),1.37%
same,Potency,[4],10 µM (active)
